Results taken from PubChem BioAssay (NCATS).
Results filed as inconclusive are left out. Unless noted, calls come from the whole dose curve; as a rule, active = well fitted curve in either direction with a large enough effect (not every such curve was filed as active); inconclusive = small, poorly fitted or top-dose-only effect, or another doubt; inactive = flat fitted curve, though single readings scatter.

Target: Lysosomal acid glucosylceramidase (Homo sapiens) (UniProt P04062)
Assay: Glucocerebrosidase-p2 (AID 348; in the data active = potency below about 10 µM; note: potency is the fitted concentration of half-maximal effect)
Conditions: purified GBA, blue fluorogenic substrate, 40 min
In short: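 Compounds titrated from 0.6 nM upwards against 0.2 nM enzyme in pH 5.9 citric acid/KH2PO4, taurocholate, tween-20; blue fluorogenic substrate 80 uM, 40 min room temperature, stopped and read Ex 365/Em 440 for AC50.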

Lysosomal acid glucosylceramidase (Homo sapiens), sequence (P04062 whole entry, looked up): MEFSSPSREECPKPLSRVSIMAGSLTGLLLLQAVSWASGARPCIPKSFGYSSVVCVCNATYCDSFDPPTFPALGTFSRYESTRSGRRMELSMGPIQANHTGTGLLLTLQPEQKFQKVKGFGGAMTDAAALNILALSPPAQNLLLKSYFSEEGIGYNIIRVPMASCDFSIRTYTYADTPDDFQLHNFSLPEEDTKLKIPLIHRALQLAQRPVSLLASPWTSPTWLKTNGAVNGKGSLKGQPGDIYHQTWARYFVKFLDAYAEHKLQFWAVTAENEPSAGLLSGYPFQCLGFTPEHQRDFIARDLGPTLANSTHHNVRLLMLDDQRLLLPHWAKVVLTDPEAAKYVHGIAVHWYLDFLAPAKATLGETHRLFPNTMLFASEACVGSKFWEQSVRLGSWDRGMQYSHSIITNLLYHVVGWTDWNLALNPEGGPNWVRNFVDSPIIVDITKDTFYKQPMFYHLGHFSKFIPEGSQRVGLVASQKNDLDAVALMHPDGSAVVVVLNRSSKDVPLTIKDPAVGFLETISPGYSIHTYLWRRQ

Potency, inactive:
Cc1noc(C)c1-c1nccc(N2CCOCC2)n1 > 11.4 µM
CNc1nc(-c2ccc3c(c2)OCO3)nc2ccccc12 11.4 µM
O=c1c(-c2ccccc2)nc2cnc(Nc3ccccc3)nc2n1Cc1cccs1 > 11.4 µM
c1csc(CNc2ccnc(-c3ccoc3)n2)c1 > 11.4 µM
Cc1ccccc1-c1nccc(NCCN2CCOCC2)n1 > 11.4 µM
CCNc1ncc2nc(-c3ccc(OC)cc3)c(=O)n(C[C@H]3CCCO3)c2n1 > 11.4 µM
CC(=O)NCCNc1nc(-c2cccnc2)nc2ccccc12 > 11.4 µM
Cc1cccc(CNc2cc(-c3c(C)noc3C)ncn2)c1 > 11.4 µM
CCNc1ncc2ncc(=O)n(CCOC)c2n1 > 11.4 µM
CCNc1ncc2nc(-c3ccccc3)c(=O)n(Cc3cccs3)c2n1 > 11.4 µM
COc1cccc(-c2cncnc2N(C)Cc2ccco2)c1 > 11.4 µM
CN(C)C(=O)c1ccc(-c2cncnc2NCCc2cnc[nH]2)cc1 > 11.4 µM
Cc1cnc(CNc2ccnc(-c3ccccc3C(F)(F)F)n2)cn1 > 11.4 µM
FC(F)(F)c1ccccc1-c1nccc(NCc2cccs2)n1 > 11.4 µM
c1ccc(Nc2cc(-c3ccoc3)ncn2)cc1 > 11.4 µM
Cn1c(=O)c(-c2ccccc2)nc2cncnc21 > 11.4 µM
CN(C)Cc1ccccc1-c1nc(N(C)C)c2ccccc2n1 > 11.4 µM
CN(C)c1ncc2nc(-c3ccc(F)cc3)c(=O)n(C)c2n1 > 11.4 µM
O=c1c(-c2cc(F)cc(F)c2)nc2cnc(Nc3ccccc3)nc2n1C[C@H]1CCCO1 > 11.4 µM
CCNc1ncc2nc(C)c(=O)n(CCC#N)c2n1 > 11.4 µM
FC(F)(F)c1ccccc1-c1ccc2ncnc(NCc3cccnc3)c2c1 > 11.4 µM
COc1ccc(CNc2ncnc3ccc(-c4cccnc4)cc23)c(OC)c1 > 11.4 µM
COc1ccc(-n2c(=O)cnc3cnc(OC)nc32)cc1 > 11.4 µM
Cc1noc(C)c1-c1ccc2ncnc(N3CCN(C)CC3)c2c1 > 11.4 µM
COc1ccc(-n2c(=O)c(-c3cccs3)nc3cnc(N(C)C)nc32)cc1 > 11.4 µM
O=c1cnc2cncnc2n1Cc1ccccc1Cl > 11.4 µM
Cc1ccccc1-c1cc(Nc2ccccc2)ncn1 > 11.4 µM
COc1ncc2nc(-c3ccccc3)c(=O)n(-c3ccccc3)c2n1 > 11.4 µM
COc1ncc2nc(-c3ccc(F)cc3)c(=O)n(-c3ccccc3)c2n1 > 11.4 µM
Cc1noc(C)c1-c1cncnc1NCc1ccccc1 > 11.4 µM
COc1cccc(Cn2c(=O)c(-c3ccc(F)cc3)nc3cnc(N(C)C)nc32)c1 > 11.4 µM
FC(F)(F)c1ccccc1-c1nc(NCCN2CCOCC2)c2ccccc2n1 > 11.4 µM

Tested on: not listed separately
Assay: AP1 Signaling Pathway (AID 357);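 note: ME-180 reporter cells stimulated with EGF at its EC50 level; % is set by controls: 0 for no effect and ±100 for the full control effect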
Conditions: ME-180 (cervical carcinoma) AP-1-bla reporter, EGF-induced, beta-lactamase ratio, 5 h; at 7.69 µM (top of the series) unless noted
In short: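 First, ME-180 AP-1-bla cells were cultured overnight at 37 °C in low-serum Opti-MEM. Next, titrated compounds with EC50 EGF were incubated 5 hours. Finally, CCF4 was added for 2.5 hours and the 460/530 nm ratio recorded.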

Activity change, negative = inhibition, inactive:
Cc1noc(C)c1-c1nccc(N2CCOCC2)n1 19%
CNc1nc(-c2ccc3c(c2)OCO3)nc2ccccc12 28.9%
O=c1c(-c2ccccc2)nc2cnc(Nc3ccccc3)nc2n1Cc1cccs1 -15.4%
c1csc(CNc2ccnc(-c3ccoc3)n2)c1 8.64%
Cc1ccccc1-c1nccc(NCCN2CCOCC2)n1 20.7%
CCNc1ncc2nc(-c3ccc(OC)cc3)c(=O)n(C[C@H]3CCCO3)c2n1 -5.93%
CC(=O)NCCNc1nc(-c2cccnc2)nc2ccccc12 5.7%
Cc1cccc(CNc2cc(-c3c(C)noc3C)ncn2)c1 -5.03%
CCNc1ncc2ncc(=O)n(CCOC)c2n1 -22.6%
COCCNc1nc(-c2ccccc2Cl)nc2ccccc12 -0.0888%
COc1cccc(-c2cncnc2N(C)Cc2ccco2)c1 -8.71%
CN(C)C(=O)c1ccc(-c2cncnc2NCCc2cnc[nH]2)cc1 -9.74%
Cc1cnc(CNc2ccnc(-c3ccccc3C(F)(F)F)n2)cn1 2.04%
FC(F)(F)c1ccccc1-c1nccc(NCc2cccs2)n1 2%
c1cncc(-c2cncnc2NC2CCNCC2)c1 11.1%
c1ccc(Nc2cc(-c3ccoc3)ncn2)cc1 -8.62%
Cn1c(=O)c(-c2ccccc2)nc2cncnc21 -7.79%
CN(C)Cc1ccccc1-c1nc(N(C)C)c2ccccc2n1 19.8%
CN(C)c1ncc2nc(-c3ccc(F)cc3)c(=O)n(C)c2n1 -9.27%
O=c1cnc2cnc(Oc3cccc(Cl)c3)nc2n1C[C@H]1CCCO1 -1.71%
O=c1c(-c2cc(F)cc(F)c2)nc2cnc(Nc3ccccc3)nc2n1C[C@H]1CCCO1 -3.83%
CCNc1ncc2nc(-c3ccc(F)cc3)c(=O)n(CCOC)c2n1 -5.66%
CCNc1ncc2nc(C)c(=O)n(CCC#N)c2n1 -5.37%
FC(F)(F)c1ccccc1-c1ccc2ncnc(NCc3cccnc3)c2c1 5.26%
COc1ccc(-n2c(=O)cnc3cnc(OC)nc32)cc1 -6%
COc1ccc(-n2c(=O)c(-c3cccs3)nc3cnc(N(C)C)nc32)cc1 -10.2%
O=c1cnc2cncnc2n1Cc1ccccc1Cl 8.55%
Cc1ccccc1-c1cc(Nc2ccccc2)ncn1 -4.93%
COc1ncc2nc(-c3ccccc3)c(=O)n(-c3ccccc3)c2n1 -21.5%
COc1ncc2nc(-c3ccc(F)cc3)c(=O)n(-c3ccccc3)c2n1 -5.39%
CN1CCN(c2ncc3ncc(=O)n(CCC#N)c3n2)CC1 -10.2%
Cc1noc(C)c1-c1cncnc1NCc1ccccc1 -6.64%
COc1cccc(Cn2c(=O)c(-c3ccc(F)cc3)nc3cnc(N(C)C)nc32)c1 12%
FC(F)(F)c1ccccc1-c1nc(NCCN2CCOCC2)c2ccccc2n1 -6.06%
